Results on 40 molecules are retold here after PubChem BioAssay (Tox21).

Results filed as inconclusive are left out. A number with no mark means an inactive call. The call rests on the fitted dose curve.
On the % scale 0 is the no-effect control and ±100 the full control effect.

Chain of Vitamin D3 receptor (Homo sapiens) (P11473 whole entry, looked up): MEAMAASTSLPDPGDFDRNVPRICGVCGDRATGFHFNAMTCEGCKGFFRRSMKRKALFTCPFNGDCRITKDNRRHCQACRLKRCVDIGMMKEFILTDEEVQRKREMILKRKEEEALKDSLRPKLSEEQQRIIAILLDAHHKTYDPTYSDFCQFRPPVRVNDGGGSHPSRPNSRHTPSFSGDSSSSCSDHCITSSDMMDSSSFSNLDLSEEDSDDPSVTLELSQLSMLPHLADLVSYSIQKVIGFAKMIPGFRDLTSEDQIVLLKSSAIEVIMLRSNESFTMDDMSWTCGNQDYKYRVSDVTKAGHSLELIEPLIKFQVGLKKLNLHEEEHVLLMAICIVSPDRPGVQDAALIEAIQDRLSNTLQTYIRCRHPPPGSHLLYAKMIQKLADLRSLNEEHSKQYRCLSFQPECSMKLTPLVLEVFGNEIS

The test deals with Vitamin D3 receptor (Homo sapiens) (UniProt P11473). The experiment in a line: qHTS assay to identify small molecule agonists of the vitamin D receptor (VDR) signaling pathway (AID 743222). The following applies: HEK293T VDR-UAS-bla, beta-lactamase FRET ratio, 16 h; series mostly up to 63.5 µM; activation: at the top concentration. The text has this:
National Center for Advancing Translational Sciences [NCATS]
NIH Chemical Genomics Center [NCGC]
U.S. Environmental Protection Agency [EPA]
National Institutes of Environmental Health Sciences [NIEHS]
National Toxicology Program [NTP]
U.S. Food and Drug Administration [FDA]
The vitamin D receptor (VDR), a member of nuclear hormone receptor superfamily, plays a critical role in calcium homeostasis and bone metabolism. It is also involved in cell differentiation and growth, and thrombogenicity.
Tox21 Assay Protocol Summary:
VDR-bla cells were dispensed at 2,000 cells/6 uL/well into black wall/clear-bottom 1536-well plates using a Multidrop Combi (Thermo Fisher Scientific, Waltham, MA) dispenser. After the assay plates were incubated at a 37C and 5% CO2 for 4 h, 23 nL of compounds dissolved in DMSO, positive controls or DMSO only was transferred to the assay plate by a Pintool station (Kalypsys, San Diego, CA). The plates were incubated at 37C and 5% CO2 for 16 h. After 1 uL of LiveBLAzerTM B/G FRET substrate was added using a Bioraptr Flying Reagent Dispenser (FRD) workstation (Beckman Coulter, Indianapolis, IN, USA), the plates were incubated at room temperature for 2 h, and fluorescence intensity was measured by an Envision plate reader (PerkinElmer, Shelton, CT).
(In general: qHTS replaces the single test concentration by a dilution series.)
For the molecule `CN(N=O)C(N)=O`, the “activation” value was -13.2%.

As to `CC(Cl)(Cl)[N+](=O)[O-]`, the “activation” value was -0.23%. On to `O=[N+]([O-])c1cccc(O)c1`, for which the “activation” value is -3.52% [at 81.1 µM]. In the case of `c1coc(-c2nc3ccccc3[nH]2)c1`, the “activation” value is 9.27%. With `CC1CCCCC1NC(=O)Nc1ccccc1` (stereo not given) the figure was -0.396%. Under `CN1CCN(C(=O)O[C@H]2c3nccnc3C(=O)N2c2ccc(Cl)cn2)CC1` stands 8.56%.

Regarding `COc1cc(C[C@@H](C)N)c(OC)cc1C`, the “activation” value is 9.75% [at 81.1 µM].

For the molecule `CC1(C)COP(Oc2ccccc2)OC1`, the “activation” value is 5.2%.

Turning to `CCCSC(=O)Cl`, the “activation” value is -2.01% [at 81.1 µM]. On to `Cc1cnc[nH]1`, for which the “activation” value is -5.03%. With `CC(=O)Nc1cc([As](=O)(O)O)ccc1O` the figure was -3.13%; with `CCS(=O)(=O)CCSP(=O)(OC)OC`, -1.07%. With `CCCCOC(=O)c1ccccc1N`, the “activation” value was 0.69% [at 81.1 µM]. With `CN/C(=N\[N+](=O)[O-])NCC1CCOC1` (stereo not given) the figure was 4.96%; with `COc1cc2c(cc1OC)[C@@]13CCN4CC5=CCO[C@H]6CC(=O)N2[C@H]1[C@H]6[C@H]5C[C@H]43`, -9.55%.

For `Cc1ncsc1CCCl`, the “activation” value was -0.422%. Take `Oc1c(Cl)cccc1Cl`: the “activation” value was -2.44%. As to `CC1(C(=O)Nc2ccc(O)c(Cl)c2Cl)CCCCC1`, the “activation” value is 1.59%. Under `COc1ccc2c(c1OC)CN1CCc3cc4c(cc3C1C2)OCO4` (stereo not given) stands 3.96%. With `ClCC(Cl)(Cl)Cl` the figure was 2.58% [at 81.1 µM].

With `O=NN1CCCCC1`, the “activation” value was 4.47%. Consider `C(CCOCC1CO1)COCC1CO1` (stereo not given), for which the “activation” value was 3.01%.

`CNC(=O)O/N=C(\C)SC`: the “activation” value is 2.8%. As for `ClC(Cl)Br`, the “activation” value was -2.43% [at 81.1 µM]. As to `COC(=O)C(C)Oc1ccc(Oc2ccc(Cl)cc2Cl)cc1` (stereo not given), the “activation” value is -12.9%. Under `COC(=O)C(c1ccccc1)C1CCCCN1` (stereo not given) stands 8.16%; under `C=C(C)CN(CC)c1c([N+](=O)[O-])cc(C(F)(F)F)cc1[N+](=O)[O-]`, 0.366%; under `CCOP(=S)(OCC)SCSP(=S)(OCC)OCC`, -0.646%.

With `NC(=O)O`, the “activation” value is 8.45%.

For the molecule `COC(=O)COc1ccc(Cl)cc1Cl`, the “activation” value is 5.72%. Turning to `CC1CCC(=O)O1` (stereo not given), the “activation” value was 5.21%.

With `C[C@]12CC[C@H]3[C@@H](CC=C4C[C@@H](O)CC[C@@]43C)[C@@H]1CC[C@@H]2O`, the “activation” value was 2.21%. Under `O=S(=O)(O)C(F)(F)C(F)(F)C(F)(F)C(F)(F)C(F)(F)C(F)(F)F` stands 4.71%.

`OC(Cn1cncn1)(c1ccc(F)cc1)c1ccccc1F` (stereo not given): the “activation” value was -14.1%.

Regarding `Cc1cccc(C#N)c1`, the “activation” value was -2.01%.

For the molecule `COP(=S)(OC)Oc1c(Cl)cc(C)cc1Cl`, the “activation” value was 3.5%. For `CC(C)(C)NCC(O)c1cc(Cl)c(N)c(Cl)c1` (stereo not given), the “activation” value is -1.96%. Under `CCSC(=O)N(CC)C1CCCCC1` stands 0.0961%; under `C=CC1CC=CCC1` (stereo not given), 7%; under `Nc1n[nH]c(N)n1`, 8.3% [at 81.1 µM].
